Giardia FBPA inh = qHTS Assay for Inhibitors of Fructose-1,6-bisphosphate Aldolase from Giardia Lamblia; A8B2U2; purified Giardia FBPA; Potency, µM (highest dose often 59.6 µM), inactives show top-dose activity, negative = inhibition, most hits filed as inhibitors; AID 2451, 2010; 290,000 tested, 0.71% active; also: potency is read from the fitted curve at half-maximal effect; % is scaled to controls: 0 for no effect and ±100 for the full control effect; nearly all actives have a fitted effect of over 55% in size
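Giardia FBPA (40 nM reagent) was preincubated 10 min at RT with compound (up to 57.5 uM final), then substrate plus GAPDH/TPI/NAD/arsenate coupling system with diaphorase/resazurin was added; resorufin fluorescence (525/598 nm) was read after 20 min.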
Tb PYK inh = qHTS of Trypanosoma Brucei Inhibitors; pyruvate kinase (Trypanosoma brucei), Q57TT1; TbPYK enzyme, Kinase-Glo Plus ATP luminescence, 45 min; Potency, µM (doses to about 76.8 µM), for inactives: top-dose activity, negative = inhibition, actives largely listed as inhibitors; 410,000 tested, 0.12% active; also: potency is read from the fitted curve at half-maximal effect; % is scaled to controls: 0 for no effect and ±100 for the full control effect; nearly all actives have a fitted effect of over 50% in size
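Luminescence from Kinase-Glo Plus, added after a 45-minute room-temperature reaction, served as the end-point read-out. The enzyme and substrate were preincubated with compound before ADP (130 uM final) initiated turnover. Concentration-effect curves came from normalized qHTS data.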
Shiga inhibitor = A qHTS for Small Molecule Inhibitors of Shiga Toxin; AID 2315, 2010; 290,000 tested, 9.2% active; inhibition, % at 38.7 µM; Vero cells, Shiga toxin protein synthesis inhibition reporter; in the data active = inhibition mostly above about 28%, no sharp cut-off; inactive = mostly below about 43%; also: 0% is about no effect
LmPK inh = qHTS Assay for Inhibitors of Leishmania Mexicana Pyruvate Kinase (LmPK) | Q27686 | purified LmPK, Kinase-Glo ATP luminescence, 1 h | Potency, µM (top dose mostly 57.5 µM), inactives show at the top dose activity change, negative = inhibition, hits mostly inhibitors | 290,000 tested, 0.37% active | AID 1721, 2009; also: potency is read from the fitted curve at half-maximal effect; % is scaled to controls: 0 for no effect and ±100 for the full control effect
Target sequence (Q27686 whole entry, looked up): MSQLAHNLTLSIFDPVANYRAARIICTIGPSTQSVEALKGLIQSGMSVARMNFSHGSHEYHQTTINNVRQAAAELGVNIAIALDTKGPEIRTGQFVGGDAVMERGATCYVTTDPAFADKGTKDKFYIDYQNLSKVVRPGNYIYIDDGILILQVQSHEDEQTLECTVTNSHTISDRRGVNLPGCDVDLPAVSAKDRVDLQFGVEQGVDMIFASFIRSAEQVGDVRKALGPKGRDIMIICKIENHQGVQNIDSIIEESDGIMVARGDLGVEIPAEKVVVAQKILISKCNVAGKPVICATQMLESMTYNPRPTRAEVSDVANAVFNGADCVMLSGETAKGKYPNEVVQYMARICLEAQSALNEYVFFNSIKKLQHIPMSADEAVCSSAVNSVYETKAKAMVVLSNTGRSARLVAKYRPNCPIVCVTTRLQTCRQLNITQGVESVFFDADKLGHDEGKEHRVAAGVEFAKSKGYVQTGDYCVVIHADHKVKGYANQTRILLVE
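Purified LmPK (0.1 nM) converted ADP (0.1 mM) to ATP with PEP (0.5 mM) in imidazole buffer pH 7.2 with KCl and MgCl2, 1 h at room temperature. ATP was read by Kinase-Glo luminescence; data normalized to uninhibited and no-enzyme controls.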
CHX counter = Cycloheximide Counterscreen for Small Molecule Inhibitors of Shiga Toxin | cell reporter, cycloheximide protein synthesis inhibition counterscreen | max response, % | 300,000 tested, 12% active | AID 2314, 2010; in the data active = max response mostly above about 13%, no sharp cut-off; inactive = mostly below about 14%; also: read at 38.3 µM for the half of the compounds with a filed dose; 0% is about no effect
RE007 growth inh = qHTS Assay for Inhibitors of the HIV-1 protein Vpr; 360,000 tested, 0.21% active; Potency, µM (top dose mostly 92.2 µM), inactives show at the top dose activity change, negative = less growth, hits mostly inhibitors; S. pombe RE007 Vpr strain, BacTiter-Glo ATP luminescence, 24 h; active = well fitted falling curve with a large enough effect; inconclusive = small, poorly fitted or top-dose-only effect; inactive = no such curve, though single readings can be large or run the other way; also: potency is read from the fitted curve at half-maximal effect; % is scaled to controls: 0 for no effect and ±100 for the full control effect; nearly all actives have a fitted effect of over 50% in size
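Fission yeast strain RE007, carrying one chromosomally integrated HIV-1 vpr copy, was seeded at OD 0.01 in PMG+AL medium with 23 nL pinned compound. After 24 h at 30 °C and 99% humidity, viability was read by BacTiter-Glo luminescence.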
* hit, by the source's call; [ ] = remark or other dose. Only a selection was taken, and hits are over-represented in it overall. Unless noted, calls follow the shape of the dose curve; as a rule, active = well fitted curve in the direction sought with a large enough effect; inconclusive = small, poorly fitted or top-dose-only effect, or another doubt; inactive = no such curve, though single readings can be large; an effect the other way counts as inactive or inconclusive.

`Cc1cc(C(=O)Nc2ccc(C)c(S(=O)(=O)N3CCOCC3)c2)c(C)o1` gave Giardia FBPA inh 1%, Tb PYK inh -1%, Shiga inhibitor 16, LmPK inh 5%, CHX counter 10 and RE007 growth inh -19%.
Screening O=C(CN1CCCCCC1)N/N=C/c1cccs1 returned Giardia FBPA inh -17%, Tb PYK inh -10%, Shiga inhibitor -19, LmPK inh -11%, CHX counter 1 and RE007 growth inh -5%.
`COC(=O)c1[nH]c2cc(OC)ccc2c1NC(=O)c1c(F)cccc1F` gave Giardia FBPA inh -1%, Tb PYK inh -4%, Shiga inhibitor 7, LmPK inh 3%, CHX counter 0 and RE007 growth inh 6%.
CC(Oc1ccc(Cl)cc1Cl)c1nc(-c2ccc(NC(=O)c3ccco3)cc2)no1 (configuration not stated) was read as Giardia FBPA inh -1%, Tb PYK inh -14%, Shiga inhibitor 113*, LmPK inh 0%, CHX counter 71* and RE007 growth inh -10%.
Cc1ccc(Cn2ccnc2SCC(=O)Nc2ccccc2C(F)(F)F)cc1 was read as Tb PYK inh -1%.
For Cc1ccc(-c2noc(CNC(=O)c3ccc(C)c(Cl)c3)n2)cc1 the results were Tb PYK inh -4%.
`Cc1ccccc1C(=O)c1cccn1CC(=O)NCCC1=CCCCC1` gave Giardia FBPA inh 2%, Tb PYK inh 6%, Shiga inhibitor 40, LmPK inh 9%[11.5 µM], CHX counter 25* and RE007 growth inh 6%.
COc1cccc(NC(=O)c2ccc3nc(Cc4ccccc4)oc3c2)c1 was read as Tb PYK inh -2%.
`CNc1nnc(CSc2nc3ccccc3s2)s1` gave Giardia FBPA inh -3%, Tb PYK inh -10%, Shiga inhibitor 84*, LmPK inh -2%, CHX counter 22* and RE007 growth inh 4%.
`Cc1ccc(C=Nc2ccccc2C(N)=O)o1` gave Giardia FBPA inh -19%, Tb PYK inh 13%, Shiga inhibitor 61*, LmPK inh -23%, CHX counter 61* and RE007 growth inh -4%.
`CSc1nc2ccc(NC(=O)c3ccco3)cc2s1` gave Giardia FBPA inh -3%, Tb PYK inh -4%, Shiga inhibitor 57*, LmPK inh -12%, CHX counter 35* and RE007 growth inh inconclusive.
Screening COc1ccc(-c2cc(C(=O)Nc3ccccc3SC)no2)cc1OC returned Giardia FBPA inh 5%, Tb PYK inh -4%, Shiga inhibitor -8, LmPK inh 1%, CHX counter -2 and RE007 growth inh 0%.
Screening CCN1CCN(C(=O)Cc2ccc(C)cc2)CC1 returned Giardia FBPA inh 3%, Tb PYK inh -5%, Shiga inhibitor 42, LmPK inh 0%, CHX counter 22* and RE007 growth inh 14%.
COc1ccc(N2C(=O)C(CC(=O)Nc3ccc(F)cc3)N(CCC3=CCCCC3)C2=O)cc1 (configuration not stated) was read as Tb PYK inh 0%.
CCC1(c2ccccc2)NC(=O)NC1=O (configuration not stated) was read as Giardia FBPA inh -3%, Shiga inhibitor -8 and CHX counter 10.
Screening Cc1cc(OCc2cc(C(=O)NCc3csc(C(C)C)n3)no2)cc(C)c1Cl returned Giardia FBPA inh -3%, Tb PYK inh -3%, Shiga inhibitor 7, LmPK inh 11%, CHX counter 20* and RE007 growth inh -22%.
Screening COc1ccc(C(=O)N/N=C(/C)c2cccc(NC(=O)C(F)(F)F)c2)cc1 returned Giardia FBPA inh 7%, Tb PYK inh -3%, Shiga inhibitor 73*, LmPK inh 0%, CHX counter 37* and RE007 growth inh 3%.
Screening CCCSc1nnc(NC(=O)c2ccco2)s1 returned Giardia FBPA inh 6%, Tb PYK inh 1%, Shiga inhibitor 109*, LmPK inh 0%[11.5 µM], CHX counter 24* and RE007 growth inh -22%.
Screening Brc1ccc(-c2ccc(/C=N/Nc3nncc(-c4ccccc4)n3)o2)cc1 returned Giardia FBPA inh 1%, Tb PYK inh -8%, Shiga inhibitor -9, LmPK inh 6%, CHX counter -1 and RE007 growth inh -12%.
CCOc1ccc(-n2nc3cc(C)c(N)cc3n2)cc1 was read as Giardia FBPA inh -28%, Tb PYK inh 0%, Shiga inhibitor 48*, LmPK inh -1%, CHX counter 32* and RE007 growth inh -9%.
For Cc1cccc(Nc2nnc(-c3ccc(C)c(S(=O)(=O)N4CCOCC4)c3)c3ccccc23)c1 the results were Tb PYK inh 1%.
Cc1ccccc1NC(=S)NNC(=O)c1cccnc1 was read as Giardia FBPA inh -4%, Tb PYK inh 4.5µM*, Shiga inhibitor 3, LmPK inh 18µM*, CHX counter -2 and RE007 growth inh -5%.
Screening [O-]/[N+](=C/c1ccc(F)cc1)c1ccc(Cl)cc1 returned Giardia FBPA inh -16%, Tb PYK inh -6%, Shiga inhibitor 53, LmPK inh -9%, CHX counter 54* and RE007 growth inh -16%.
Screening Cc1nc(N2CCOCC2)c2nc(-c3ccccc3)n(CCCN3CCOCC3)c2n1 returned Giardia FBPA inh 3%.
`O=S(=O)(NCc1csc(-c2ccccc2)n1)c1ccc(Cl)s1` gave Giardia FBPA inh inconclusive, Tb PYK inh 0%, Shiga inhibitor -6, LmPK inh 2%, CHX counter 5 and RE007 growth inh -6%.
For Cc1ccc(NC(=O)C2CCCN(S(=O)(=O)c3cccc4nsnc34)C2)c(C)c1 (configuration not stated) the results were Tb PYK inh -1%.
Screening O=C(c1cccc([N+](=O)[O-])c1)N1CCN(c2ccc(Nc3ccccc3)nn2)CC1 returned Tb PYK inh 1%.

Screens as filed in PubChem BioAssay.
